# Data: PubChem BioAssay (EPA / NIEHS)
# Where “and” joins values, the source holds several entries; their conditions need not be identical. Equal values may be shown once. Inconclusive results are not listed. Some structures have more than one record in an assay (separate samples or runs), and their calls can disagree. Calls of active or inactive are those of the source. How the source made its calls, unless noted: active means hit-call score of the fitted dose curve at least 0.9, where 1 is the maximum; inactive means score below 0.9.
# Key:
# [1] = CCTE_Shafer_MEA_acute_burst_duration_mean: CCTE's Neural Acute Assay for Mean Burst Duration, Shafer Lab (AID 2284014);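 further: hits are decreases in mean burst duration relative to DMSO controls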
# How it was run: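 Rat cortical cultures, DIV 13/15; 40 min baseline, then 40 min with compound (0.03-40 uM), 37 C. Spikes: 300-5000 Hz band-pass, 8x rms threshold. Read-out: % change in mean single-electrode burst duration, DMSO-referenced, loss direction.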
# [2] = CCTE_Shafer_MEA_acute_per_burst_spike_number_mean: CCTE's Neural Acute Assay for Average Number of Spikes Per Burst, Shafer Lab (AID 2284015);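 further: hits are decreases in mean spikes per burst versus baseline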
# How it was run: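 Rat primary cortical neurons on 48-well MEAs (DIV 13 or 15) were treated with 0.03-40 uM compound at 37 C. Mean spikes per burst over 40 min were recorded before and after exposure and expressed as percent change from baseline, relative to DMSO.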
# [3] = CCTE_Shafer_MEA_acute_interburst_interval_mean: CCTE's Neural Acute Assay for Mean Interburst Interval, Shafer Lab (AID 2284016);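 further: percent change of mean interburst interval versus each well's own pre-dose baseline; curves fitted for decrease in interburst interval relative to DMSO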
# How it was run: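 Rat primary cortical neurons on 48-well MEAs at DIV 13 or 15 were exposed acutely to 0.03-40 uM. Spikes detected at 8x rms noise, 37 C. Mean interburst interval from 40 min recordings expressed as percent change from 40 min pre-treatment baseline.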
# [4] = CCTE_Shafer_MEA_acute_burst_percentage_mean: CCTE's Neural Acute Assay for Percentage of Spikes in a Burst, Shafer Lab (AID 2284017);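 on AC50: curve fitted for loss of signal so potency reflects decreased burst percentage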
# How it was run: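 Primary rat cortical neurons on 48-well MEA plates, treated on DIV 13 or 15 at 0.03-40 uM. Spikes detected at 8x rms noise at 37C; percent change from 40-min baseline to 40-min post-dose recording, fitted versus DMSO.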
# [5] = CCTE_Shafer_MEA_acute_burst_percentage_std: CCTE's Neural Acute Assay for Standard Deviation of Burst Percentage, Shafer Lab (AID 2284018);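 further: fitted in the negative direction so actives lower burst percentage SD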
# How it was run: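 Rat primary cortical neurons on 48-well MEAs, DIV 13 or 15, 37 C. 40-min baseline then 40-min recording with compound (0.03-40 uM); well-level SD of per-electrode burst spike percentage, expressed as percent change from baseline.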
# [6] = CCTE_Shafer_MEA_acute_per_network_burst_spike_number_mean: CCTE's Neural Acute Assay for Average Number of Spikes in a Network Burst, Shafer Lab (AID 2284019);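 on AC50: curve fitted for loss of signal so actives reduce spikes per network burst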
# How it was run: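 Rat cortical cultures, DIV 13/15; spike threshold 8x rms noise, 300-5000 Hz band-pass, 12.5 kHz sampling; wells need >/= 10 active electrodes. Compound 0.03-40 uM, 40 min, 37 C; % change vs own baseline, DMSO negative control.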
# [7] = CCTE_Shafer_MEA_acute_per_network_burst_electrodes_number_mean: CCTE's Neural Acute Assay for Mean Number of Electrodes in a Network Burst, Shafer Lab (AID 2284021);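 further: curves fitted for decreases only so hits reduce electrodes per burst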
# How it was run: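 Rat primary cortical neurons on 16-electrode MEA wells were recorded 40 min at baseline on DIV 13 or 15, then 40 min after compound (0.03-40 uM), at 37 C. Value is percent change per well, fitted in loss direction versus DMSO.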
# [8] = CCTE_Harrill_HTTr_Viability_MCF7: CCTE's 6-hour Cell Viability Assessment for the High-Throughput Transcriptomics (HTTr) Platform, in MCF-7 cells cultured in DMEM + 10% fetal bovine serum, Harrill Lab (AID 2284010)
# How it was run: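 Propidium iodide exclusion, imaged by high-content analysis, gauged viability after a six-hour exposure across eight concentrations. Cells were MCF-7 grown in DMEM with 10% fetal bovine serum; fits run in both directions against DMSO.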
# [9] = CCTE_Harrill_HTTr_CellCount_MCF7: CCTE's Cell Proliferation Assessment for the High-Throughput Transcriptomics (HTTr) Platform, Harrill Lab (AID 2284012; active means hit-call score of the fitted dose curve at least 0.9, where 1 is the maximum;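 further: cells exposed to compound for six hours; intended direction is loss of nuclei count meaning fewer cells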)
# How it was run: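 Cell count from high-content imaging of Hoechst-labeled nuclei serves as viability/growth readout. Chemicals were applied to MCF-7 cells in eight concentrations for six hours, with fitting in both directions relative to DMSO.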
compound,measurement,setting,value
CN(C)C=O,outcome,[1],inactive
same,outcome,[2],inactive
same,outcome,[3],inactive
same,outcome,[4],inactive
same,outcome,[5],inactive
same,outcome,[6],inactive
same,outcome,[7],inactive
NC(=O)N(O)[C@@H]1C=C[C@H](Oc2cccc(Oc3ccc(F)cc3)c2)C1,outcome,[8],inactive
same,outcome,[9],inactive
same,AC50,[1],18.5 µM (active)
same,AC50,[2],10 µM (active)
same,AC50,[3],2.69 µM (active)
same,AC50,[4],12.9 µM (active)
same,outcome,[5],inactive
same,outcome,[6],inactive
same,outcome,[7],inactive
O=C(O)Cc1cc(I)c(Oc2cc(I)c(O)c(I)c2)c(I)c1,outcome,[8],inactive
same,outcome,[9],inactive
CN1CCC[C@H]1c1cccnc1,outcome,[1],inactive
same,outcome,[2],inactive
same,outcome,[3],inactive
same,outcome,[4],inactive
same,outcome,[5],inactive
same,outcome,[6],inactive
same,outcome,[7],inactive
CC#C[C@]1(O)CC[C@H]2[C@@H]3CCC4=CC(=O)CCC4=C3[C@@H](c3ccc(N(C)C)cc3)C[C@@]21C,outcome,[8],inactive
same,outcome,[9],inactive
same,outcome,[1],inactive
same,AC50,[2],32.9 µM (active)
same,outcome,[2],inactive
same,AC50,[3],4.16 µM (active)
same,outcome,[3],inactive
same,AC50,[4],16.3 µM (active) and 5.2 µM (active)
same,AC50,[5],4.22 µM (active) and 6.02 µM (active)
same,outcome,[6],inactive
same,AC50,[7],7.54 µM (active)
same,outcome,[7],inactive
ClC1=C(Cl)C(Cl)(Cl)C(Cl)=C1Cl,outcome,[8],inactive
same,outcome,[9],inactive
CCCCC(CC)COC(=O)CCCCC(=O)OCC(CC)CCCC (stereo unspecified),outcome,[8],inactive
same,outcome,[9],inactive
CCc1ccc(CCOc2ccc(CC3SC(=O)NC3=O)cc2)nc1 (stereo unspecified),outcome,[8],inactive
same,outcome,[9],inactive
same,outcome,[1],inactive
same,outcome,[2],inactive
same,outcome,[3],inactive
same,outcome,[4],inactive
same,outcome,[5],inactive
same,outcome,[6],inactive
same,outcome,[7],inactive
c1ccc2c(c1)Cc1ccccc1-2,outcome,[8],inactive
same,outcome,[9],inactive
CC(C)CCCCCCOC(=O)CCCCC(=O)OCCCCCCC(C)C,outcome,[8],inactive
same,outcome,[9],inactive
same,outcome,[1],inactive
same,outcome,[2],inactive
same,outcome,[3],inactive
same,outcome,[4],inactive
same,outcome,[5],inactive
same,outcome,[6],inactive
same,outcome,[7],inactive
OCCC(F)(F)C(F)(F)C(F)(F)C(F)(F)C(F)(F)C(F)(F)F,outcome,[8],inactive
same,outcome,[9],inactive
CC[C@H](c1ccc(O)cc1)[C@@H](CC)c1ccc(O)cc1,outcome,[8],inactive
same,outcome,[1],inactive
same,outcome,[2],inactive
same,outcome,[3],inactive
same,outcome,[4],inactive
same,outcome,[5],inactive
same,outcome,[6],inactive
same,outcome,[7],inactive
CCOC(=O)CC(O)(CC(=O)OCC)C(=O)OCC,outcome,[8],inactive
same,outcome,[9],inactive
CC(O)CO (stereo unspecified),outcome,[8],inactive
same,outcome,[9],inactive
CCCCC[C@H](O)CC(=O)CCc1ccc(O)c(OC)c1,outcome,[8],inactive
same,outcome,[9],inactive
O=C(O)c1ccccc1C(c1ccc(O)cc1)c1ccc(O)cc1,outcome,[8],inactive
same,outcome,[1],inactive
same,outcome,[2],inactive
same,outcome,[3],inactive
same,AC50,[4],20 µM (active)
same,outcome,[5],inactive
same,AC50,[6],20 µM (active)
same,outcome,[7],inactive
COc1ccc([N+](=O)[O-])cc1N,outcome,[8],inactive
same,outcome,[9],inactive
NC(=O)N1C(=O)C(C(=O)c2cc(Cl)cs2)c2cc(F)c(Cl)cc21 (stereo unspecified),outcome,[8],inactive
same,outcome,[9],inactive
O=C1OC2(c3ccccc31)c1cc(Br)c(O)c(Br)c1Oc1c2cc(Br)c(O)c1Br,outcome,[8],inactive
same,outcome,[9],inactive
CCCOc1sc(C(=O)N2CCC(c3cc(CN)ccc3F)CC2)c(C)c1Br,outcome,[1],inactive
same,outcome,[2],inactive
same,outcome,[3],inactive
same,outcome,[4],inactive
same,outcome,[5],inactive
same,outcome,[6],inactive
same,outcome,[7],inactive
CC(C)(C)c1cc(C(C)(C)C)c(O)c(C(C)(C)C)c1,outcome,[1],inactive
same,outcome,[2],inactive
same,outcome,[3],inactive
same,outcome,[4],inactive
same,outcome,[5],inactive
same,outcome,[6],inactive
same,outcome,[7],inactive
Cc1cc(CCN2CCN(c3nsc4ccccc34)CC2)cc2c1NC(=O)CC2(C)C,AC50,[8],77.3 µM (active)
same,AC50,[9],92.2 µM (active)
same,AC50,[1],8.81 µM (active)
same,AC50,[2],20 µM (active)
same,AC50,[3],5.98 µM (active)
same,AC50,[4],32.1 µM (active)
same,outcome,[5],inactive
same,outcome,[6],inactive
same,AC50,[7],32.4 µM (active)
O=[N+]([O-])c1ccc(O)cc1,outcome,[8],inactive
same,outcome,[9],inactive
CCc1nn(C2CCCCC2)c2cc(C3(C#N)CCC(C(=O)O)CC3)ccc12 (stereo unspecified),outcome,[8],inactive
same,outcome,[9],inactive
COCC(C)O (stereo unspecified),outcome,[8],inactive
same,outcome,[9],inactive
CC(=O)CC(C)(C)O,outcome,[8],inactive
same,outcome,[9],inactive
CCC(=C(c1ccc(O)cc1)c1ccc(OCCN(C)C)cc1)c1ccccc1,outcome,[8],inactive
same,outcome,[9],inactive
same,AC50,[1],23 µM (active)
same,AC50,[2],21 µM (active)
same,outcome,[3],inactive
same,AC50,[4],20.6 µM (active)
same,outcome,[5],inactive
same,outcome,[6],inactive
same,outcome,[7],inactive
O=c1c(-c2ccc(O)cc2)coc2cc(O)ccc12,outcome,[8],inactive
same,outcome,[9],inactive
same,outcome,[1],inactive
same,outcome,[2],inactive
same,outcome,[3],inactive
same,outcome,[4],inactive
same,outcome,[5],inactive
same,AC50,[6],4.06 µM (active)
same,outcome,[7],inactive
Cc1oc(-c2ccccc2)nc1CCOc1ccc(C[C@H](Nc2ccccc2C(=O)c2ccccc2)C(=O)O)cc1,outcome,[8],inactive
same,outcome,[9],inactive
CC(=O)NC1(c2cccc(F)c2)CCN(CC[C@@]2(c3ccc(Cl)c(Cl)c3)CN(c3ccccc3)C(=O)CO2)CC1,outcome,[8],inactive
same,outcome,[9],inactive
same,AC50,[1],1.04 µM (active)
same,outcome,[2],inactive
same,outcome,[3],inactive
same,AC50,[4],8.94 µM (active)
same,AC50,[5],20 µM (active)
same,outcome,[6],inactive
same,outcome,[7],inactive
